In PubChem BioAssay AID624354 (Sanford-Burnham Center for Chemical Genomics, 2012) one finds inhibition (viability loss, TRAIL sensitization) data, which are given here for 48 compounds.

SMILES strings stand for the structures. Among all 360,000 compounds or so, about 3,800 (1.1%) were called active.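 How the source made its calls: active means compounds causing at least 50% loss of cell viability in the single-dose screen, relative to plate controls; inactive means the rest.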 Shown is part of a subset that was picked to be rich in actives.

The assay can be described thus: TRAIL-exposed caspase-8 expressing cell killing – NB7+C8 cells, ATPlite luminescence, TRAIL sensitizer project, primary screen (AID 624354). As to conditions: at 10 µM, hits give high values.
For `Cc1occc1C(=O)N/N=C/c1ccc(-c2cccc([N+](=O)[O-])c2)o1`, the inhibition (viability loss, TRAIL sensitization) is -8.06% (inactive).
On to `CCOc1ccc(C(C)=O)cc1CSc1nnc(-c2ccncc2)n1CCOC`, for which the inhibition (viability loss, TRAIL sensitization) is -21.1% (inactive).
As for `Cc1ccc(C)c(NC(=O)CSc2nc3c(oc4ccccc43)c(=O)n2-c2ccccc2)c1`, the inhibition (viability loss, TRAIL sensitization) is -5.26% (inactive).
To `COc1ccccc1NC1=NC(c2ccc(Cl)cc2)N=C(N)N1` (stereo not drawn) belongs -3.71% (inactive); to `CCCNC(=O)C1(C)CCN1C(=O)Cc1ccc(-c2ccccc2)cc1` (stereo not drawn), 5.54% (inactive); to `Cc1ccc(S(=O)(=O)N(C)CC(=O)N2CCc3ccccc32)cc1`, -3.97% (inactive).
For the compound `O=C(NCCc1ccccc1Cl)C1CCC(=O)N(CCCc2ccccc2)C1` (stereo not drawn), the inhibition (viability loss, TRAIL sensitization) was 6.8% (inactive).
To `COc1ccc(Cl)cc1NC(=O)CN(C)C(=O)c1cn(-c2ccccc2)nc1-c1cccs1` belongs 21.4% (inactive); to `NNC(=O)C1CCCn2c1nc1sc3c(c1c2=O)CCCC3` (stereo not drawn), 55.9% (active).
To `COc1ccc2c(c1)CCCO[C@]21O[C@H](CCO)C[C@H](O)[C@H]1O` belongs 2.33% (inactive); to `CCOc1ccc(/C=C(/NC(=O)c2ccccc2)C(=O)NCCC(=O)O)cc1`, -4.31% (inactive); to `CC(=O)Nc1cccc(C(=O)OCN2C(=O)c3ccccc3C2=O)c1`, -5.54% (inactive).
To `O=C(N/N=C/C=C/c1ccco1)c1cccs1` belongs -0.972% (inactive); to `COc1ccc(Br)cc1CN(C)C(=O)C1CC(=O)N(C2CCCC2)C1` (stereo not drawn), -13.6% (inactive); to `CCN(CC)CCCC(C)n1c2nc(=O)[nH]c(=O)c-2nc2cc(Cl)ccc21` (stereo not drawn), 48.4% (active).
For `Cn1c(NC(=O)c2ccccc2)nc2ccccc21`, the inhibition (viability loss, TRAIL sensitization) is 49.5% (active).
Consider `COc1ccc(/C=N/NC(=O)Cn2cc(C(F)(F)F)ccc2=O)cc1`, for which the inhibition (viability loss, TRAIL sensitization) was -0.17% (inactive).
Regarding `CC(=O)OCC(C)n1c(=O)c2ccccc2n1C(C)=O` (stereo not drawn), the inhibition (viability loss, TRAIL sensitization) is -3.49% (inactive).
Turning to `CC1CCCCC1NC(=O)CCS(=O)(=O)c1ccc2c(c1)NC(=O)CO2` (stereo not drawn), the inhibition (viability loss, TRAIL sensitization) was -18.2% (inactive).
Regarding `Cc1ccccc1C(=O)NNC(=O)CN1C(=O)c2ccccc2C1=O`, the inhibition (viability loss, TRAIL sensitization) was -2.34% (inactive).
The result for `O=C(CNS(=O)(=O)c1ccc(Br)s1)NCc1ccc2c(c1)OCO2` reads 0.95% (inactive); that for `O=C(Nc1ccc(NC(=O)c2cccs2)cn1)c1ccco1`, 63% (active); that for `COc1ccccc1NS(=O)(=O)N(C)C`, -12.4% (inactive).
`Cc1ccc(N(Cc2cc(=O)[nH]c3ccccc23)C(=O)CCl)cc1`: the inhibition (viability loss, TRAIL sensitization) is 92.9% (active).
To `O=C(Nc1nnc(-c2ccc(F)cc2)s1)c1c(F)cccc1Cl` belongs 1.33% (inactive); to `Cc1nc(Cl)c2oc3ccccc3c2n1`, 69.6% (active); to `CNC(=S)N1N=C(c2ccccc2)CC1c1ccc(Br)cc1` (stereo not drawn), 79.2% (active).
The result for `Cc1ccccc1N(C(=O)CNC(=O)c1cccs1)C(C(=O)NC1CCCC1)c1ccncc1` (stereo not drawn) reads 34.8% (inactive); that for `CCOc1ccc(/C=N\NC(=O)c2c(C)nc3cc(C)ccn23)cc1`, 7.46% (inactive).
To `NN=C(NN=Cc1ccccc1)c1ccccc1` belongs 12.4% (inactive).
As to `Cc1ccc(-c2nc(-c3cccnc3)sc2CC(=O)Nc2ccc(C)c(Cl)c2)cc1`, the inhibition (viability loss, TRAIL sensitization) is 18.7% (inactive).
Take `Cc1cc(C)n2nc(C(=O)OC(C)C(=O)c3cc(C)c(C)cc3C)nc2n1` (stereo not drawn): the inhibition (viability loss, TRAIL sensitization) was -12.9% (inactive).
The result for `NC(=O)COc1ccc(/C=N/NC(=O)C2CCCN2S(=O)(=O)c2ccc(Cl)cc2)cc1` (stereo not drawn) reads -8.47% (inactive).
In the case of `Cc1ccc(/C=N/NC(=O)C2=NNC(c3ccccc3)(c3ccccc3)C2)c(O)c1`, the inhibition (viability loss, TRAIL sensitization) was 20.2% (inactive).
Consider `Fc1ccc(/C=N/Nc2nc(-c3cccnc3)nc3ccccc23)cc1`, for which the inhibition (viability loss, TRAIL sensitization) was 50.2% (active).
To `COc1ccc(N2c3ccccc3CN(Cc3ccccc3)[C@@H](C)[C@H]2Cc2ccc(-c3ccccc3)cc2)cc1` belongs -5.86% (inactive).
To `O=C1c2ccccc2C(c2nc3ccccc3[nH]2)N1c1ccccc1` (stereo not drawn) belongs -17.6% (inactive).
Regarding `CCCOC1CCCN(Cc2cn(C)nc2-c2ccccc2F)C1` (stereo not drawn), the inhibition (viability loss, TRAIL sensitization) was 3.04% (inactive).
For `Cc1ccc(-n2cc3ccc([N+](=O)[O-])cc3n2)cc1`, the inhibition (viability loss, TRAIL sensitization) is 25.5% (inactive).
To `C=CCN(CC=C)C(=O)COC(=O)c1n[nH]c2ccccc12` belongs 9.77% (inactive).
For `COCCNC(=O)c1ccccc1-c1nc(-c2ccccc2Cl)no1`, the inhibition (viability loss, TRAIL sensitization) was 4.78% (inactive).
The result for `CN(C)S(=O)(=O)c1ccc(N2CCCC2=O)c([N+](=O)[O-])c1` reads 4.63% (inactive).
Regarding `COC(=O)c1ccc(OC(=O)c2cnccn2)cc1`, the inhibition (viability loss, TRAIL sensitization) was 6.75% (inactive).
In the case of `CCOc1cccc(/C=C/c2ccc3ccccc3n2)c1OC(C)=O`, the inhibition (viability loss, TRAIL sensitization) is 47.3% (inactive).
Regarding `Cc1ccc(N2CCN(c3ccc(C)cc3)C2c2ccccn2)cc1`, the inhibition (viability loss, TRAIL sensitization) is -11.7% (inactive).
Consider `Cc1c(O)c(C)c2c(c1O)C(=O)C[C@@H](c1ccccc1)O2`, for which the inhibition (viability loss, TRAIL sensitization) is 18.2% (inactive).
The result for `O=c1c(-c2ccccc2Cl)c[nH]n1-c1ccccc1` reads 1.07% (inactive); that for `C[C@@H]1CN([C@H](C)CO)C(=O)CCCn2cc(nn2)CO[C@H]1CN(C)S(=O)(=O)c1ccc(Oc2ccccc2)nc1`, 2.33% (inactive).
